“And” between values parts separate entries of the source, which are not always exact repeats. Equal values may be shown once. More than one record can exist for a structure, and the calls need not agree. The source made the active and inactive calls.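 How the source made its calls, unless noted: active means thallium flux through the channel raised or lowered by more than 3 SD from vehicle-only wells, actives on both sides; inactive means the rest.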
Experiments:
[1] = test system: Hepatitis C virus NS3 helicase; test: HCV NS3 helicase inhibitors, primary screen, biochemical, fluorescence polarization, NIH Clinical Collection (AID 743270; call rule not given here); details: NS3 helicase binding to Cy5-dT15 DNA, stronger effect = higher value, concentration not given here
[2] = biological target: Single-stranded DNA-binding protein (Escherichia coli (strain K12)) (UniProt P0AGE0); test: E. coli SSB displacement from DNA, counter-screen for HCV NS3 helicase inhibitor project, biochemical, fluorescence polarization, NIH Clinical Collection (AID 743271; in the data active means inhibition above about 28%); details: stronger effect = higher value, concentration not given here
[3] = fluorescence interference in NS3h assay format, artefact control for HCV NS3 helicase inhibitor project, biochemical, NIH Clinical Collection (AID 743272; call rule not given here;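 further: HCV NS3 helicase with a Cy5 labelled single stranded DNA probe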); details: fluorescence interference counterscreen, stronger effect = lower value
[4] = stimulators of nuclear beta-catenin in C2C12, primary screen, imaging, WNT3A-conditioned medium, mouse C2C12, NPC library (AID 1117326; in the data active means nuclear beta-catenin stimulation mostly above about 4.2%, no sharp cut-off; inactive means mostly below about 10%); details: stronger effect = higher value
[5] = stimulators of insulin release from INS-1E, primary screen, cell-based, 5 mM glucose, NPC library (AID 1117329;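 active means compound raises insulin release from rat beta cells at 5 mM glucose, no numeric limit stated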); details: rat INS-1E insulin secretion, at 10 µM, stronger effect = higher value
[6] = growth inhibition of GSK3B-pretreated HCT116 cells – cell-based, CellTiter-Glo, 0.2 to 20 µM (AID 1117336;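 active means compounds lowering colon cancer cell viability after pretreatment blocking the GSK3B kinase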); details: HCT116 viability after GSK3B inhibitor, at 20 µM, stronger effect = higher value
[7] = inhibition of endothelial tube formation, primary screen, imaging, VEGF stimulated, CD31 staining, tube area, NPC library (AID 1117340;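 active means compound that reduces growth-factor-driven endothelial tube area in a mixed cell culture, no cutoff stated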); details: VEGF-stimulated ADSC/ECFC co-culture, at 10 µM, stronger effect = higher value
[8] = glucagon-like peptide 1 release enhancers, primary assay, NCI-H716 cell line, NPC library (AID 1117341;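 active means compound raises GLP1 secretion from the human gut endocrine cells, with no numeric limit stated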); details: NCI-H716 cells, at 10 µM, stronger effect = higher value
[9] = HCT116 colon cancer cell growth inhibition, primary screen, CellTiter-Glo luminescence, NPC library (AID 1117342;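 active means compounds that lower survival of HCT116 colon cancer cells in the luminescence readout, no numeric limit stated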); details: at 20 µM (top of the series)
[10] = CellTiter-Glo luminescent readout of SW480 viability loss, NPC library primary (AID 1117343;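 active means compounds that lower viability of the colon cancer cells in the luminescence readout, with no numeric limit stated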); details: CellTiter-Glo luminescence; at 20 µM (top of the series)
[11] = decreased DLD-1 cellular survival, CellTiter-Glo luminescent readout, NPC compound collection, primary HTS (AID 1117346;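 active means compounds that lower survival of DLD-1 colon cancer cells in the luminescence readout, no cutoff given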); details: DLD-1 viability, CellTiter-Glo luminescence; at 20 µM (top of the series)
[12] = biological target: 6-phosphogluconate dehydrogenase, decarboxylating (Homo sapiens) (UniProt P52209); test: 6PGD enzyme inhibitors, primary screen, biochemical, human, recombinant enzyme, NADPH absorbance (AID 1159550;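 active means at least 20% inhibition of 6-phosphogluconate dehydrogenase activity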); details: recombinant 6PGD, NADPH absorbance 341 nm; at 10 µM; stronger effect = higher value
6-phosphogluconate dehydrogenase, decarboxylating (Homo sapiens), sequence (P52209 whole entry, looked up): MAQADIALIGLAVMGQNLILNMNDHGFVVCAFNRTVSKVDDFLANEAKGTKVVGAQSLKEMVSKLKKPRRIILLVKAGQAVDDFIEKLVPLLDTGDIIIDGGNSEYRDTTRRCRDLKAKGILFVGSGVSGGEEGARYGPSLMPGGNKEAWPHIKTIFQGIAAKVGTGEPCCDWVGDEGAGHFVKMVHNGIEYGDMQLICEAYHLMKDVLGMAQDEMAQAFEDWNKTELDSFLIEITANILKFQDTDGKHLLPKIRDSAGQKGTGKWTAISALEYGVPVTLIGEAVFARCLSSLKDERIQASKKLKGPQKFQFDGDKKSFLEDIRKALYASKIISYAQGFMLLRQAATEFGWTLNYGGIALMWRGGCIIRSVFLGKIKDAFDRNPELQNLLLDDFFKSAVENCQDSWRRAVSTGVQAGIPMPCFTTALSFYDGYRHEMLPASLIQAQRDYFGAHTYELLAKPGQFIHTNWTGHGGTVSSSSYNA

[13] = differential killing of epithelial or mesenchymal cells, primary screen, imaging, PC-3E GFP, TEM4-18 mCherry, co-culture (AID 1345086;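 active means compounds killing one labelled cell type while sparing the other, by normalised counts and ratio limits, not self-fluorescent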;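 on all read-outs here: cells exposed to compound for 72 h before imaging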;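 on red/green cell ratio (normalised): normalised mesenchymal count divided by normalised epithelial count so high means epithelial killing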); details: imaging cell counts, at 1 µM; for red/green cell ratio (normalised): actives lie on both sides, counts scaled to control wells, 1 = unselective
[14] = survival rescue of mitochondrial mutant cells in low glucose, primary screen, MELAS cybrids, Rieske KO mouse fibroblasts, CellTiter-Glo (AID 1508586;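 active means mean z-score across replicates of 1.96 or higher in either the MELAS or the Rieske mutant cell line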;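 further: z relative to plate mean and SD of compound and empty wells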)
[15] = biological target: NAD(+) hydrolase SARM1 (Homo sapiens) (UniProt Q6SZW1); test: SARM1 TIR NADase inhibitors, cell lysate, NAD-Glo luminescence (AID 1508614;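 active means compound whose remaining NAD level is above about 45 nM, limit read from the data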); details: SAM-TIR HEK293T lysate NADase, at 1 µM, stronger effect = higher value
NAD(+) hydrolase SARM1 (Homo sapiens), sequence (Q6SZW1 whole entry, looked up, the tested form may be a part): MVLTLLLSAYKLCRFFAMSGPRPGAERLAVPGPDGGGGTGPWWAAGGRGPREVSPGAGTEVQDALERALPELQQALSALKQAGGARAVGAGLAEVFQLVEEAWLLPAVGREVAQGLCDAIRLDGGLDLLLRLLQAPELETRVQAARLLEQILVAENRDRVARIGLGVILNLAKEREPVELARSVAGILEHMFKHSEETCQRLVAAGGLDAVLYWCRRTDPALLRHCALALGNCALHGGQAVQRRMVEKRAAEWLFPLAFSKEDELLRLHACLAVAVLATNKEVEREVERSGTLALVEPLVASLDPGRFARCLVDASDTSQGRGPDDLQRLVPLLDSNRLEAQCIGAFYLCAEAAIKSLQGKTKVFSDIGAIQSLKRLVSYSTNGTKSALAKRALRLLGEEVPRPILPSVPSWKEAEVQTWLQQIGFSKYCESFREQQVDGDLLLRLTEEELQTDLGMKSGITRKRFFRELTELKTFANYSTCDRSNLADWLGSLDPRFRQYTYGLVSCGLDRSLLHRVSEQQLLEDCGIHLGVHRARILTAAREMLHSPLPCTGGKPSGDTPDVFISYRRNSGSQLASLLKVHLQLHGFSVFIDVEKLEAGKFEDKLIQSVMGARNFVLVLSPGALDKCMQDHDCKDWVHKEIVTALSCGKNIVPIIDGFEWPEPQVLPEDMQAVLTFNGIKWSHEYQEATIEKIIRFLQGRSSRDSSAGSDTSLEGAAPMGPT

[16] = biological target: Mitogen-activated protein kinase 7 (Homo sapiens) (UniProt Q13164); test: ERK5 transactivation activators in reporter cells, primary screen, cell-based, HTS (AID 1508626;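 active means luciferase signal above three times the same-plate solvent-only control wells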;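 further: luciferase driven by Gal4-ERK5 fusion binding five Gal4 sites before minimal TATA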); details: HeLa Gal4-ERK5 transactivation, 18 h, at 5 µM, stronger effect = higher value
Mitogen-activated protein kinase 7 (Homo sapiens), sequence (Q13164 whole entry, looked up, the tested form may be a part): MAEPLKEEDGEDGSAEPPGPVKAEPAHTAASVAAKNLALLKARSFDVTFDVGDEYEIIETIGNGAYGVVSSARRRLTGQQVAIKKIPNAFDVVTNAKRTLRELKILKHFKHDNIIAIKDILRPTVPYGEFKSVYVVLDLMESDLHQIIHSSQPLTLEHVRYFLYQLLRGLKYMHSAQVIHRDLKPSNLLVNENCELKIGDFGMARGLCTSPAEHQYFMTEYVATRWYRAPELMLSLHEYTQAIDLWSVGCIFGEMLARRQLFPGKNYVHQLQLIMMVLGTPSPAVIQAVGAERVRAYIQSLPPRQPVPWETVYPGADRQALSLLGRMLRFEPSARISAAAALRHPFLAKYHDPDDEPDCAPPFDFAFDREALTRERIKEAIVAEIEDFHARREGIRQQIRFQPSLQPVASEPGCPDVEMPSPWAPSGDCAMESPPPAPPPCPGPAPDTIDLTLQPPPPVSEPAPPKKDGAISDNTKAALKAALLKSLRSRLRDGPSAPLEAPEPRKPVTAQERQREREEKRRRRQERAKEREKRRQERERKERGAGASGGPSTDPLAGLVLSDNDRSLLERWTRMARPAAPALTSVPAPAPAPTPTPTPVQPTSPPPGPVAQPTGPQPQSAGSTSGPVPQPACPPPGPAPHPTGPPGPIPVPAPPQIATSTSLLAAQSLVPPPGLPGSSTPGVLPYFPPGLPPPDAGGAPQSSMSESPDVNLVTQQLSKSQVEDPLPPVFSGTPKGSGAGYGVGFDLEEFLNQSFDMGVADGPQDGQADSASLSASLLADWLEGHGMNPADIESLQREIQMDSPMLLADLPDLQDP

[17] = test system: F380Y; test: modulators of BK channel variants, profiling panel, selectivity assay, cell-based, U2OS BacMam, thallium flux, beta subunits (AID 1259406); details: at 30 µM;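 further: initial slope of Thallos dye fluorescence rise after thallium is added; log ratio against the mean of 0.3% DMSO vehicle wells on the same plate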
[18] = test system: F380Y/beta2Delta; test: as above; details: at 30 µM
[19] = biological target: Calcium-activated potassium channel subunit alpha-1 (Homo sapiens) + Leucine-rich repeat-containing protein 26 (Homo sapiens) (UniProt Q12791+Q2I0M4); test: as above; details: F380Y/Slo1WT/gamma1, at 30 µM
Calcium-activated potassium channel subunit alpha-1 (Homo sapiens) + Leucine-rich repeat-containing protein 26 (Homo sapiens), sequence (Q2I0M4 whole entry, looked up, one chain of several): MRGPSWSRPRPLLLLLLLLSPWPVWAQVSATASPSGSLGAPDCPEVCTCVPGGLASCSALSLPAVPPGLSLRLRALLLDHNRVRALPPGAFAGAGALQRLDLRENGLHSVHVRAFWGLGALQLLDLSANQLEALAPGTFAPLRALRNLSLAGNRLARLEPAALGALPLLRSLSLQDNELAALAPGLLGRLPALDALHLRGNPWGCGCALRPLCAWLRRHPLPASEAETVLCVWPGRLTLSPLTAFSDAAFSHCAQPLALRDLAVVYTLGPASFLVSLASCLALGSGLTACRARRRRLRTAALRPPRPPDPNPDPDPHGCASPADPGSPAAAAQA

[20] = sensitizers of A549 cells to miR-34 induction, primary screen, imaging, A549 dox-inducible miR-34, nuclei and caspase counts (AID 1347080;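 active means compounds whose cell count with miR-34 switched on is under 0.7 times the count with it off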); details: A549 miR-34 inducible, Hoechst nuclei count, 48 h
[21] = measured here: epithelial PC-3E GFP cell survival
[22] = measured here: mesenchymal TEM4-18 mCherry cell survival
[23] = MELAS cybrid survival, CellTiter-Glo 48 h, stronger effect = higher value
[24] = Rieske KO mouse fibroblast survival, CellTiter-Glo 72 h
[25] = stronger effect = lower value, cell number ratio, induced over uninduced
[26] = measured here: relative caspase fold change +Dox/-Dox
[27] = measured here: total cells with miR-34 induction, stronger effect = lower value
[28] = measured here: total cells without miR-34 induction

NC(=O)N1c2ccccc2C=Cc2ccccc21
inhibition [1]: -3.18% (inactive)
inhibition [2]: -3.53% (inactive)
fluorescence ratio [3]: 1.04 (inactive)
nuclear beta-catenin stimulation ([4]; at 10 µM): 1% (inactive)
nuclear beta-catenin stimulation ([4]; stimulation, at 2 µM): 0.9%
insulin secretion stimulation [5]: -1.9% (inactive)
viability decrease [6]: -2.95% (inactive)
tube area decrease [7]: 0.8% (inactive)
GLP1 secretion stimulation [8]: 4.4% (inactive)
inhibition of viability [9]: -18.7% (inactive)
viability decrease (inhibition) [10]: 20.2% (inactive)
viability decrease (inhibition) [11]: -3.3% (inactive)
inhibition [12]: 4.77% (inactive)
red/green cell ratio (normalised) [13]: 0.88 (inactive)
normalised cell number [13, 21]: 1.19
normalised cell number [13, 22]: 1.04
z-score [14, 23]: 2.18 (active) and 0.491 (inactive) and -0.759 (inactive)
z-score [14, 24]: -0.583 and -0.0689 and -0.563
remaining NAD [15]: 10 nM (inactive)
luciferase signal [16]: 36 AU (inactive)
log fold change Tl+ flux [17]: -0.0389 (inactive)
log fold change Tl+ flux [18]: -0.0114 (inactive)
log fold change Tl+ flux [19]: -0.0331 (inactive)

NS(=O)(=O)c1cc2c(cc1C(F)(F)F)NCNS2(=O)=O
inhibition [1]: -3.18% (inactive)
inhibition [2]: -0.48% (inactive)
fluorescence ratio [3]: 0.93 (inactive)
nuclear beta-catenin stimulation ([4]; at 10 µM): -1% (inactive)
nuclear beta-catenin stimulation ([4]; stimulation, at 2 µM): 1%
insulin secretion stimulation [5]: -0.5% (inactive)
viability decrease [6]: -8.5% (inactive)
tube area decrease [7]: -8.6% (inactive)
GLP1 secretion stimulation [8]: 0.4% (inactive)
inhibition of viability [9]: -2% (inactive)
viability decrease (inhibition) [10]: 10.4% (inactive)
viability decrease (inhibition) [11]: -13.4% (inactive)
inhibition [12]: -4.61% (inactive)
red/green cell ratio (normalised) [13]: 1.07 (inactive)
normalised cell number [13, 21]: 0.95
normalised cell number [13, 22]: 1.02
fold change [20, 25]: 0.934 (inactive) and 0.925 (inactive) and 0.803 (inactive)
fold change [20, 26]: 2.9 and 1.27 and 0.875
cell count [20, 27]: 10100 and 9100 and 10600
cell count [20, 28]: 10900 and 9840 and 13200
z-score [14, 23]: 0.119 (inactive)
z-score [14, 24]: 0.185
remaining NAD [15]: 10 nM (inactive)
luciferase signal [16]: 40 AU (inactive)
log fold change Tl+ flux [17]: -0.0227 (inactive)
log fold change Tl+ flux [18]: 0.0255 (inactive)
log fold change Tl+ flux [19]: -0.0239 (inactive)

CC(C)NCC(O)c1cc(O)cc(O)c1 (stereo not given)
inhibition [1]: -5% (inactive)
inhibition [2]: -4.29% (inactive)
fluorescence ratio [3]: 1.02 (inactive)
nuclear beta-catenin stimulation ([4]; at 10 µM): 1.6% (inactive)
nuclear beta-catenin stimulation ([4]; stimulation, at 2 µM): 0.9%
insulin secretion stimulation [5]: 1.2% (inactive)
viability decrease [6]: 6% (inactive)
tube area decrease [7]: 3.6% (inactive)
GLP1 secretion stimulation [8]: 2.2% (inactive)
inhibition of viability [9]: -11.2% (inactive)
viability decrease (inhibition) [10]: -1.6% (inactive)
viability decrease (inhibition) [11]: -9.9% (inactive)
inhibition [12]: -6.42% (inactive)
red/green cell ratio (normalised) [13]: 1.18 (inactive)
normalised cell number [13, 21]: 1.02
normalised cell number [13, 22]: 1.2
fold change [20, 25]: 1.13 (inactive) and 0.914 (inactive) and 0.836 (inactive)
z-score [14, 23]: 0.509 (inactive)
z-score [14, 24]: 0.459
remaining NAD [15]: 10 nM (inactive)
luciferase signal [16]: 92 AU (inactive)
log fold change Tl+ flux [17]: -0.0466 (inactive)
log fold change Tl+ flux [18]: 0.0418 (inactive)
log fold change Tl+ flux [19]: 0.0135 (inactive)

OCCN1CCN(CCCN2c3ccccc3Sc3ccc(Cl)cc32)CC1
inhibition [1]: -2.27% (inactive)
inhibition [2]: 1.81% (inactive)
fluorescence ratio [3]: 0.84 (inactive)
nuclear beta-catenin stimulation ([4]; at 10 µM): 73.5% (active)
nuclear beta-catenin stimulation ([4]; stimulation, at 2 µM): 2.8%
insulin secretion stimulation [5]: 3.5% (inactive)
viability decrease [6]: 99.5% (active)
tube area decrease [7]: 104% (active)
GLP1 secretion stimulation [8]: 45% (active)
inhibition of viability [9]: 100% (active)
viability decrease (inhibition) [10]: 116% (active)
viability decrease (inhibition) [11]: 101% (active)
inhibition [12]: 10.3% (inactive)
red/green cell ratio (normalised) [13]: 1.35 (inactive)
normalised cell number [13, 21]: 0.97
normalised cell number [13, 22]: 1.32
z-score [14, 23]: 0.299 (inactive)
z-score [14, 24]: 0.539
remaining NAD [15]: 10 nM (inactive)
luciferase signal [16]: 44 AU (inactive)
log fold change Tl+ flux [17]: 0.23 (active)
log fold change Tl+ flux [18]: 0.336 (active)
log fold change Tl+ flux [19]: -0.0145 (inactive)

CCCCNC(=O)NS(=O)(=O)c1ccc(C)cc1
inhibition [1]: -5.91% (inactive)
inhibition [2]: 1.05% (inactive)
fluorescence ratio [3]: 0.91 (inactive)
nuclear beta-catenin stimulation ([4]; at 10 µM): 0.2% (inactive)
nuclear beta-catenin stimulation ([4]; stimulation, at 2 µM): 3.2%
insulin secretion stimulation [5]: 3.85% (inactive)
viability decrease [6]: -5.6% (inactive)
tube area decrease [7]: 5.7% (inactive)
GLP1 secretion stimulation [8]: 6.7% (inactive)
inhibition of viability [9]: -6.5% (inactive)
viability decrease (inhibition) [10]: -6% (inactive)
viability decrease (inhibition) [11]: -5.4% (inactive)
inhibition [12]: -14.4% (inactive)
red/green cell ratio (normalised) [13]: 1.12 (inactive)
normalised cell number [13, 21]: 1.03
normalised cell number [13, 22]: 1.15
z-score [14, 23]: -0.283 (inactive) and 0.394 (inactive) and 0.614 (inactive)
z-score [14, 24]: -0.151 and -0.133 and 0.0575
remaining NAD [15]: 10 nM (inactive)
luciferase signal [16]: 36 AU (inactive)
log fold change Tl+ flux [17]: -0.00894 (inactive)
log fold change Tl+ flux [18]: 0.0378 (inactive)
log fold change Tl+ flux [19]: -0.0258 (inactive)

CC[N+](C)(C)c1cccc(O)c1
inhibition [1]: -1.36% (inactive)
inhibition [2]: 0.29% (inactive)
fluorescence ratio [3]: 0.96 (inactive)
nuclear beta-catenin stimulation ([4]; at 10 µM): -1.7% (inactive)
nuclear beta-catenin stimulation ([4]; stimulation, at 2 µM): 0.9%
insulin secretion stimulation [5]: 0% (inactive)
viability decrease [6]: -29% (inactive)
tube area decrease [7]: -7.4% (inactive)
GLP1 secretion stimulation [8]: 0.7% (inactive)
inhibition of viability [9]: -0.1% (inactive)
viability decrease (inhibition) [10]: -11.1% (inactive)
viability decrease (inhibition) [11]: -13.2% (inactive)
inhibition [12]: -4.48% (inactive)
red/green cell ratio (normalised) [13]: 1.2 (inactive)
normalised cell number [13, 21]: 0.65
normalised cell number [13, 22]: 0.78
z-score [14, 23]: -0.344 (inactive)
z-score [14, 24]: 0.198
remaining NAD [15]: 10 nM (inactive)
luciferase signal [16]: 68 AU (inactive)
log fold change Tl+ flux [17]: 0.0242 (inactive)
log fold change Tl+ flux [18]: 0.0329 (inactive)
log fold change Tl+ flux [19]: -0.0327 (inactive)

NCC(=O)CCC(=O)O
inhibition [1]: -2.27% (inactive)
inhibition [2]: -0.48% (inactive)
fluorescence ratio [3]: 1.02 (inactive)
nuclear beta-catenin stimulation ([4]; at 10 µM): 0.4% (inactive)
nuclear beta-catenin stimulation ([4]; stimulation, at 2 µM): -0.9%
insulin secretion stimulation [5]: 1.9% (inactive)
viability decrease [6]: 26.6% (inactive)
tube area decrease [7]: -10.4% (inactive)
GLP1 secretion stimulation [8]: -1.4% (inactive)
inhibition of viability [9]: 18.9% (inactive)
viability decrease (inhibition) [10]: 19.8% (inactive)
viability decrease (inhibition) [11]: 1% (inactive)
inhibition [12]: -28.8% (inactive)
red/green cell ratio (normalised) [13]: 1.08 (inactive)
normalised cell number [13, 21]: 1.3
normalised cell number [13, 22]: 1.4
fold change [20, 25]: 0.951 (inactive) and 0.95 (inactive) and 0.866 (inactive)
fold change [20, 26]: 1.44 and 0.654 and 2.02
cell count [20, 27]: 9310 and 7910 and 11200
cell count [20, 28]: 9780 and 8320 and 12900
z-score [14, 23]: -0.348 (inactive)
z-score [14, 24]: 0.0439
remaining NAD [15]: 10 nM (inactive)
luciferase signal [16]: 84 AU (inactive)
log fold change Tl+ flux [17]: -0.035 (inactive)
log fold change Tl+ flux [18]: -0.0239 (inactive)
log fold change Tl+ flux [19]: 0.011 (inactive)

Source: PubChem BioAssay
